# Test results as given in PubChem BioAssay AID1159580 (chemical genetic matrix, 2015).
# Values joined by “and” are separate entries in the source; they are usually repeats but may differ in a detail not shown here. Equal values may be shown once. The whole screen tested about 5,500 compounds, of which about 2,000 (36%) were called active. Inconclusive results (about 18%) are left out. No stated cut-off is given here; in the data, active means normalized growth mostly below about 0.91 (no sharp cut-off); inconclusive means no clear call, values can overlap the other calls; inactive means mostly above about 0.92. This is one part of the list.
# Assay: chemical genetic growth profiling, strain panel (AID 1159580);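 further: tested at 20 µM; growth read once vehicle control cultures reached saturation at 30 °C; 1 = growth at the plate median or of vehicle wells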
# Conditions: S. cerevisiae deletion strains, growth OD
compound,measurement,setting,value
O=c1c(O)c(-c2ccccc2)oc2ccc3occc3c12,normalized growth,"locus YAL013W, strain DEP1, stronger effect = lower value",0.925 (inactive)
same,normalized growth,"locus YAL021C, strain ccr4, stronger effect = lower value",0.987 (inactive)
same,normalized growth,"locus YAL026C, strain drs2, stronger effect = lower value",0.808 (active)
same,normalized growth,"locus YAL030W, strain snc1, stronger effect = lower value",0.902 (active)
same,normalized growth,"locus YBL061C, strain skt5, stronger effect = lower value",0.811 (active)
same,normalized growth,"locus YBR009C, strain hhf1, stronger effect = lower value",0.627 (active)
same,normalized growth,"locus YBR021W, strain FUR4, stronger effect = lower value",0.889 (inactive)
same,normalized growth,"locus YBR023C, strain chs3, stronger effect = lower value",0.71 (active)
same,normalized growth,"locus YBR171W, strain sec66, stronger effect = lower value",0.962 (inactive)
same,normalized growth,"locus YBR229C, strain ROT2, stronger effect = lower value",0.955 (inactive)
same,normalized growth,"locus YBR231C, strain swc5, stronger effect = lower value",0.799 (active)
same,normalized growth,"locus YBR279W, strain paf1, stronger effect = lower value",0.796 (active)
same,normalized growth,"locus YCL011C, strain gbp2, stronger effect = lower value",0.814 (active)
same,normalized growth,"locus YCL016C, strain dcc1, stronger effect = lower value",0.766 (active)
same,normalized growth,"locus YCL029C, strain bik1, stronger effect = lower value",0.749 (active)
same,normalized growth,"locus YCL061C, strain MRC1, stronger effect = lower value",0.801 (active)
same,normalized growth,"locus YCL069W, strain vba3, stronger effect = lower value",0.662 (active)
same,normalized growth,"locus YCR088W, strain abp1, stronger effect = lower value",0.93 (inactive)
same,normalized growth,"locus YDL005C, strain med2, stronger effect = lower value",0.951 (inactive)
same,normalized growth,"locus YDL035C, strain GPR1, stronger effect = lower value",0.849 (active)
same,normalized growth,"locus YDL040C, strain nat1, stronger effect = lower value",0.93 (active)
same,normalized growth,"locus YDL074C, strain BRE1, stronger effect = lower value",0.671 (active)
same,normalized growth,"locus YDL101C, strain DUN1, stronger effect = lower value",0.858 (active)
same,normalized growth,"locus YDL185W, strain tfp1, stronger effect = lower value",0.938 (inactive)
same,normalized growth,"locus YDL192W, strain arf1, stronger effect = lower value",0.731 (active)
same,normalized growth,"locus YDR001C, strain nth1, stronger effect = lower value",0.956 (inactive)
same,normalized growth,"locus YDR069C, strain doa4, stronger effect = lower value",0.941 (inactive)
same,normalized growth,"locus YDR101C, strain arx1, stronger effect = lower value",0.765 (active)
same,normalized growth,"locus YDR137W, strain rgp1, stronger effect = lower value",0.798 (active)
same,normalized growth,"locus YDR150W, strain NUM1, stronger effect = lower value",0.954 (inactive)
same,normalized growth,"locus YDR159W, strain sac3, stronger effect = lower value",0.742 (active)
same,normalized growth,"locus YDR162C, strain NBP2, stronger effect = lower value",0.782 (active)
same,normalized growth,"locus YDR195W, strain ref2",1.23 [resistant] (active)
same,normalized growth,"locus YDR297W, strain sur2, stronger effect = lower value",0.849 (active)
same,normalized growth,"locus YDR318W, strain mcm21, stronger effect = lower value",0.799 (active)
same,normalized growth,"locus YDR334W, strain swr1, stronger effect = lower value",0.913 (inactive)
same,normalized growth,"locus YDR335W, strain msn5, stronger effect = lower value",0.773 (active)
same,normalized growth,"locus YDR388W, stronger effect = lower value",0.847 (active)
same,normalized growth,"locus YDR392W, strain spt3, stronger effect = lower value",0.172 (active)
same,normalized growth,"locus YDR502C, strain sam2, stronger effect = lower value",0.783 (active)
same,normalized growth,"locus YEL003W, strain gim4, stronger effect = lower value",0.814 (active)
same,normalized growth,"locus YEL037C, strain rad23, stronger effect = lower value",0.86 (active)
same,normalized growth,"locus YEL061C, strain CIN8 (second series), stronger effect = lower value",0.71 (active)
same,normalized growth,"locus YEL061C, strain CIN8, stronger effect = lower value",0.93 (inactive)
same,normalized growth,"locus YER015W, strain faa2, stronger effect = lower value",0.829 (active)
same,normalized growth,"locus YER016W, strain bim1, stronger effect = lower value",0.92 (active)
same,normalized growth,"locus YER110C, stronger effect = lower value",0.767 (active)
same,normalized growth,"locus YER111C, strain swi4, stronger effect = lower value",0.793 (active)
same,normalized growth,"locus YER155C, strain BEM2 (second series), stronger effect = lower value",0.25 (active)
same,normalized growth,"locus YER155C, strain BEM2, stronger effect = lower value",0.807 (active)
same,normalized growth,"locus YER167W, strain BCK2, stronger effect = lower value",0.9 (active)
same,normalized growth,"locus YFR010W, strain ubp6, stronger effect = lower value",0.926 (inactive)
same,normalized growth,"locus YGL078C, strain dbp3, stronger effect = lower value",0.884 (active)
same,normalized growth,"locus YGL086W, strain mad1, stronger effect = lower value",0.764 (active)
same,normalized growth,"locus YGL167C, strain pmr1, stronger effect = lower value",0.919 (inactive)
same,normalized growth,"locus YGL173C, strain kem1, stronger effect = lower value",0.833 (active)
same,normalized growth,"locus YGL227W, strain vid30, stronger effect = lower value",0.888 (active)
same,normalized growth,"locus YGL240W, strain doc1, stronger effect = lower value",0.566 (active)
same,normalized growth,"locus YGL248W, strain PDE1, stronger effect = lower value",0.801 (active)
same,normalized growth,"locus YGL253W, strain hxk2, stronger effect = lower value",0.501 (active)
same,normalized growth,"locus YGR135W, strain pre9, stronger effect = lower value",0.713 (active)
same,normalized growth,"locus YGR229C, strain SMI1, stronger effect = lower value",0.416 (active)
same,normalized growth,"locus YGR252W, strain gcn5, stronger effect = lower value",0.593 (active)
same,normalized growth,"locus YHR013C, strain ard1, stronger effect = lower value",0.921 (inactive)
same,normalized growth,"locus YHR027C, strain rpn1, stronger effect = lower value",0.937 (inactive)
same,normalized growth,"locus YHR030C, strain SLT2, stronger effect = lower value",0.72 (active) and 0.968 (inactive)
same,normalized growth,"locus YHR079C, strain IRE1 (second series), stronger effect = lower value",0.873 (active)
same,normalized growth,"locus YHR079C, strain IRE1, stronger effect = lower value",0.956 (inactive)
same,normalized growth,"locus YHR094C, strain hxt1, stronger effect = lower value",0.904 (active)
same,normalized growth,"locus YHR142W, strain chs7, stronger effect = lower value",0.367 (active)
same,normalized growth,"locus YHR200W, strain rpn10, stronger effect = lower value",0.798 (active)
same,normalized growth,"locus YIL066C, strain RNR3, stronger effect = lower value",0.833 (active)
same,normalized growth,"locus YIL073C, strain SPO22, stronger effect = lower value",0.733 (inactive)
same,normalized growth,"locus YIL125W, strain kgd1, stronger effect = lower value",0.886 (active)
same,normalized growth,"locus YIR030C, strain dcg1, stronger effect = lower value",0.794 (active)
same,normalized growth,"locus YJL092W, strain hpr5, stronger effect = lower value",0.879 (active)
same,normalized growth,"locus YJL095W, strain BCK1 (second series), stronger effect = lower value",0.562 (active)
same,normalized growth,"locus YJL095W, strain BCK1, stronger effect = lower value",0.437 (active) and 0.978 (inactive)
same,normalized growth,"locus YJL115W, strain asf1, stronger effect = lower value",0.943 (inactive)
same,normalized growth,"locus YJL129C, strain trk1, stronger effect = lower value",0.852 (active)
same,normalized growth,"locus YJL134W, strain LCB3, stronger effect = lower value",0.956 (inactive)
same,normalized growth,"locus YJL154C, strain vps35, stronger effect = lower value",0.939 (inactive)
same,normalized growth,"locus YJL164C, strain tpk1, stronger effect = lower value",0.781 (active)
same,normalized growth,"locus YJL166W, strain qcr8, stronger effect = lower value",0.74 (active)
same,normalized growth,"locus YJL168C, strain set2, stronger effect = lower value",0.925 (active)
same,normalized growth,"locus YJL187C, strain SWE1 (second series), stronger effect = lower value",0.847 (active)
same,normalized growth,"locus YJR043C, strain POL32, stronger effect = lower value",0.64 (active)
same,normalized growth,"locus YJR066W, strain TOR1, stronger effect = lower value",0.883 (inactive)
